Rows were chosen to be rich in hits. Some 2.6% of all compounds tested hit in one or more screens of this group.
TCR activator = T cell receptor activation; 330,000 tested, under 10 active; primary human leukocytes, anti-CD3, IL-2 HTRF, 48 h; Potency, µM (top dose mostly 9.22 µM), usual class: activators
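Primary human leukocytes receive a-CD3 beads and test compound and are incubated 48 hr. Secreted IL-2 is then assayed by HTRF, measuring 665nm acceptor emission after 320nm excitation of the europium donor.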
Nrf2 block = blocks Nrf2 signaling. A549 ARE-Fluc reporter, luciferase luminescence, 18-24 h. 2.1% of 360,000 active. Potency, µM (doses to about 46 µM), actives largely listed as inhibitors; note: nearly all actives have a fitted effect of over 60% in size
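A549 ARE_Fluc cells, 5000/well, 5% FBS OPTI-MEM; compounds in dose-response, 18-24 h at 37 °C/5% CO2; CellTiter-Fluor viability read (Ex 405/Em 525), then BugLite luciferase luminescence = Nrf2 activity.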
A549 tox-1 = counter-screen for Nrf2 inhibitors: cytotoxicity in A549 cells; 0.16% of 390,000 active; Potency, µM (doses to about 46 µM), actives largely listed as inhibitors; A549 ARE-Fluc cells, CellTiter-Fluor viability, 18-24 h; AID 504648
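A549 ARE-Fluc cells in 5% FBS OPTI-MEM, 5000 cells/well, rested 2 h then exposed to compounds in concentration-response for 18-24 h at 37 °C. Viability by CellTiter-Fluor fluorescence (Ex 405/Em 525) after 30 min; luciferase luminescence (BugLite, 15 min, RT) read afterwards.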
Nrf2 activator = Nrf2 pathway activation; AREc32 ARE-luciferase reporter (MCF7-derived line), luminescence, 24 h; Potency, µM (doses to about 46.1 µM), most hits filed as activators; 0.31% of 410,000 active; AID 624171; note: nearly all actives have a fitted effect of over 65% in size
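Each well held 1000 AREc32 cells, which were incubated with compound for 24 hr at 37 deg C after overnight attachment, and ARE reporter activity was quantified by firefly luciferase luminescence.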
AT treatment = potential ataxia-telangiectasia treatments restoring KAP-1 phosphorylation; 0.19% of 320,000 active; F2112 A-T fibroblasts, KAP-1 phosphorylation AlphaLISA; neocarzinostatin DNA damage 30 min before lysis; AID 485349; Potency, µM (doses to about 57.5 µM), most hits filed as activators; note: nearly all actives have a fitted effect of over 45% in size
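ATM-like activity read as KAP-1 phosphorylation via AlphaLISA donor/acceptor antibody pairs after lysis and 6 hr at 25C. Cells were ATM-null patient fibroblasts (F2112, hTERT), dosed 60 min, then exposed to the DSB inducer NCS for 30 min.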
CCT modulator = cytosolic chaperonin activity modulation | 0.3% of 360,000 active | purified chaperonin ATPase assay, HTRF ADP detection, 30 min | activity change, % (concentration not given with the values), hits read low; in the data active = activity change below about -30%
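TRiC at 40 or 20 nM final (batch-dependent) in 30 mM Tris pH 7.4, 100 mM KCl, 5 mM MgCl2, 1 mM DTT, with compound at single 76 uM and 10 uM ATP, 30 min at 37 deg C. ADP detected by HTRF Transcreener, 665/615 ratio.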
FLuc counter 3 = blocks purified firefly luciferase in Nrf2 counterscreen | 4% of 1,400 active | Potency, µM (titrated, usually from 57.5 µM), usual class: inhibitors | AID 720522 | shares compounds with Nrf2 block | purified firefly luciferase, luminescence inhibition; note: nearly all actives have a fitted effect of over 65% in size
Target sequence (P08659 whole entry, looked up): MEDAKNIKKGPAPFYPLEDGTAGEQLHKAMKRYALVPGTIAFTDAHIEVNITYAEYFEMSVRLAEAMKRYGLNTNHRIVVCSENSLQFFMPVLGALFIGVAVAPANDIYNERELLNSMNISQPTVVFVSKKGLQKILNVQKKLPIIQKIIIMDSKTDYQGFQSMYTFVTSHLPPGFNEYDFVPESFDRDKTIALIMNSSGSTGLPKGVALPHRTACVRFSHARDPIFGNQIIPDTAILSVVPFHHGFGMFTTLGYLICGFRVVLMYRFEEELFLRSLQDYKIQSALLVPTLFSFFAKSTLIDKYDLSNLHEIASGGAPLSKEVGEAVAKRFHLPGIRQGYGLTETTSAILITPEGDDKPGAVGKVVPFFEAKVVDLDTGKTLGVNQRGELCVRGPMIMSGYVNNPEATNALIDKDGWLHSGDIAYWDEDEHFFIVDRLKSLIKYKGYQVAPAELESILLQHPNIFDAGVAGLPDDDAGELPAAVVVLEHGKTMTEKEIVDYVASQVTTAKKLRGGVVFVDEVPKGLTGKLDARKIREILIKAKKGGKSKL
A549 tox-2 = A549 cytotoxicity, Nrf2 inhibitor counterscreen. shares compounds with Nrf2 block. A549 ARE-Fluc cells, cytotoxicity counterscreen. Potency, µM (top dose mostly 46.1 µM), actives largely listed as inhibitors. 2% of 1,400 active;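 note: cells exposed to compounds for 18 to 24 hours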
ARE-Fluc inh = Nrf2 inhibition confirmed, A549 ARE-luciferase; shares compounds with Nrf2 block; A549 ARE-firefly luciferase reporter, luminescence; Potency, µM (series often up to 46.1 µM), actives largely listed as inhibitors; 74% of 1,400 active; AID 720524; note: nearly all actives have a fitted effect of over 65% in size
A number is an active result; – = inactive; ? = inconclusive; · = no result shown. Unless noted, calls come from the whole dose curve; as a rule, active = well fitted curve in the direction sought with a large enough effect; inconclusive = small, poorly fitted or top-dose-only effect, or another doubt; inactive = no such curve, though single readings can be large; an effect the other way counts as inactive or inconclusive.

SMILES	TCR activator	Nrf2 block	A549 tox-1	Nrf2 activator	AT treatment	CCT modulator	FLuc counter 3	A549 tox-2	ARE-Fluc inh
O=C(/C=C/c1ccc(S(=O)(=O)N2CCOCC2)cc1)N1CCN(c2ccccc2)CC1	–	5.8µM	–	–	–	–	–	–	?
C[C@]12C=CC(=O)C=C1CCC1C3CC[C@](O)(C(=O)CO)[C@@]3(C)CC3OC312 (stereo not given in full)	–	–	–	–	–	–	·	·	·
CCOC(=O)c1c(C)[nH]c(C)c1S(=O)(=O)N1CCC(C(=O)Nc2ccc(C)c(N(C)C)c2)CC1	·	–	–	–	·	·	·	·	·
CCOCCn1ccc2c(OCC(=O)Nc3cc(C)cc(C)c3)cccc2c1=O	·	·	–	–	·	·	·	·	·
C#CCOCCOCCOCCNc1nc(N2CCN(C(=O)[C@H](CCC(=O)O)n3cc(CN)nn3)CC2)nc(N2CCN(C(=O)[C@H](CCC(=O)O)n3cc([C@@H](N)[C@H](C)CC)nn3)CC2)n1	–	–	–	–	–	-33	·	·	·
CN(C)CCCCOc1ccc(Br)cc1Cl	–	–	–	–	–	-58.6	·	·	·
O=S(=O)(c1ccc2ccccc2c1)N1CCC(c2nc(-c3ccncc3)no2)CC1	–	4.1µM	–	–	–	–	–	–	?
Cc1c(Cl)cccc1NC(=O)N1CCCN(c2nc(-c3ccccc3)ns2)CC1	–	20.6µM	–	–	–	–	·	·	·
Cc1cc2oc(C(=O)N(Cc3ccc(N(C)C)cc3)CC3CCCO3)c(C)c2cc1Cl (stereo not given)	·	–	–	–	·	·	·	·	·
Cc1cc2c(n1-c1ccc(C(=O)NCC(C)c3ccccc3)cc1)CCCC2 (stereo not given)	·	–	–	?	·	·	·	·	·
CCN(CC)S(=O)(=O)c1ccc2oc(C(=O)NCc3ccc(F)cc3)c(C)c2c1	–	6.51µM	–	–	–	–	–	–	23.1µM
COc1ccc(C(=O)Oc2cc(/C=N/NS(=O)(=O)c3ccccc3)ccc2OC)cc1	–	·	–	–	·	–	·	·	·
CN(C)c1ccc(S(=O)(=O)N2CCC(Cc3ccccc3)CC2)cn1	–	21µM	–	–	–	–	·	·	·
Cc1ncnc2nc[nH]c12	·	·	·	·	·	·	–	–	5.8µM
COc1cc(NC(=O)CN2C(=O)COc3ccc(S(=O)(=O)NC4CCCC4)cc32)cc(OC)c1	·	–	–	–	·	·	·	·	·
CC(C)N1CCC1(C)C(=O)Nc1ccccc1OC(F)F (stereo not given)	·	·	·	–	·	–	·	·	·
COc1ccc(-c2c([C@H]3[C@@H]4C=CCC[C@@]4(C)C(=O)N3Cc3ccccc3)ccc3ccccc23)cc1OC	–	?	?	–	–	–	·	·	·
C[C@@H]1Cn2cnc(C(=O)NCC(=O)OC(C)(C)C)c2C(=O)N1	·	·	·	–	·	–	·	·	·
CCC(C(=O)OCC(=O)C1(O)CCC2C3CCC4=CC(=O)CCC4(C)C3C(O)CC21C)C(C)C (stereo not given)	–	1.16µM	–	–	·	–	–	–	·
Cc1nc2ccccc2c(=O)n1CCc1ccccc1	–	?	–	–	–	–	·	·	·
C=CCn1cc(/C=C/c2cc[n+](C)cc2)c2ccccc21	–	2.3µM	?	–	–	–	–	–	1.8µM
CCCCOc1ccc(/C=C/C(=O)Nc2ccc([N+](=O)[O-])cc2C)cc1	–	?	–	–	–	–	·	·	·
CCCOc1ccc(C(=O)Nc2cccc(-c3nc4ccccc4[nH]3)c2)cc1	·	?	?	–	·	·	·	·	·
O=[N+]([O-])c1ccc(C[n+]2cccc3c4ccccc4ccc32)cc1	–	3.66µM	?	–	–	–	–	–	3.66µM
Cc1nc2cc(-c3cccc(F)c3)nn2c(C)c1CCC(=O)NCCc1ccccc1	·	?	–	–	·	·	·	·	·
SMILES	TCR activator	Nrf2 block	A549 tox-1	Nrf2 activator	AT treatment	CCT modulator	FLuc counter 3	A549 tox-2	ARE-Fluc inh
CC(=O)OCC(=O)[C@@]1(O)CC[C@H]2[C@@H]3CCC4=CC(=O)C=C[C@]4(C)[C@H]3[C@@H](O)C[C@@]21C	–	0.0517µM	–	–	–	–	–	–	0.0411µM
O=C(Nc1cccc(F)c1)C1CCN(S(=O)(=O)c2cccc3nsnc23)CC1	·	0.0082µM	–	–	·	·	–	–	–
Cn1c2cc(CO)sc2c2cnn(Cc3ccccc3F)c(=O)c21	·	–	–	·	·	·	·	·	·
CCNc1nc(C#N)nc(N2CCCCC2)n1	·	4.6µM	–	·	·	·	–	–	7.3µM
CCOc1ccc(NC(=O)CSc2nnc(-c3ccc(OCC)cc3)o2)cc1	·	–	–	–	·	·	·	·	·
Cc1cc(Cl)ccc1Nc1nc(NCc2ccco2)nc2nccnc12	·	–	–	·	·	·	·	·	·
NC(=O)c1ccc(NC(=O)C#Cc2ccccc2)cc1	–	4.6µM	–	?	–	–	?	?	5.8µM
Cc1c(C(=O)NC(C)c2ccccc2)sc2nc3n(c(=O)c12)CCCC3 (stereo not given)	·	?	–	–	·	·	·	·	·
Cc1ccnc2ccc3ccccc3c12	·	·	·	·	·	·	–	–	6.51µM
Cc1ccc(C(=O)NC(=S)Nc2ccc(Oc3ccc(Cl)cc3)cc2)cc1	–	?	–	–	–	–	·	·	·
O=C(COC(=O)Cc1ccccc1F)Nc1ccc(F)cc1F	–	–	–	–	–	–	·	·	·
Cc1ccc(Cn2c(C)c3cnn(CC(=O)N4CCN(c5cc(C)ccc5C)CC4)c(=O)c3c2C)cc1	·	8.2µM	–	–	·	·	–	–	6.5µM
Cc1nc2ccccn2c1C(=O)NC1CCCc2ccccc21 (stereo not given)	–	1.6µM	–	–	–	–	–	–	4.6µM
COc1ccc(OC)c(NC(=O)c2cc(S(=O)(=O)NCc3ccco3)ccc2F)c1	–	·	–	–	–	–	·	·	·
COc1cccc(-n2c(SCC(=O)Nc3cc(C)on3)nc3ccccc3c2=O)c1	–	–	–	–	–	–	·	·	·
O=S(=O)(c1ccc2c(c1)OCCO2)N1CCC(c2nc3ccc(Cl)cc3[nH]2)CC1	·	4.6µM	?	–	–	–	–	–	10µM
COc1cc(C2CC(=O)c3c([nH]c(C(=O)OCC4CCCCC4)c3C)C2)cc(OC)c1OC (stereo not given)	·	2.3µM	–	–	·	·	–	–	4.6µM
CCN(c1ccccc1)S(=O)(=O)c1cc(C(=O)Nc2ccc(Br)cc2)ccc1F	–	5.8µM	?	–	–	–	–	–	11.6µM

Screening data deposited in PubChem BioAssay by National Center for Advancing Translational Sciences (NCATS).
